Screens: PubChem, several laboratories
This is a sample that favours compounds with a hit; in the whole collection about 3.2% have one here.
SKN-1 inh: suppressors of acrylamide-induced Pgst-4::GFP reporter in worms, primary screen, SKN-1 inhibitor project, whole organism, uHTS, GFP/RFP fluorescence ratio, strain VP596; C. elegans VP596 Pgst-4::GFP/RFP ratio, 24 h; inhibition, % at 21.8 µM; hit rate 0.49% among 360,000;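 active = interference check ratio from 0.5 to 1.5 plus GFP to RFP signal ratio inhibition reaching or exceeding a fixed threshold, cut at about 30% in these data, passing the limit was not always enough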
MEKK2 mut-MEK5: MEK5 binding signal on mutant MEKK2 PB1, primary screen, biochemical, multiplex bead flow cytometry, Alexa488-MEK5. Alexa488-MEK5 binding to MEKK2 mutant. percent response, % at 10 µM. hit rate 0.35% among 290,000; in the data active = percent response above about 24%, passing the limit was not always enough
MEKK3 PB1 HTS: modulators of MEKK3-MEK5 PB1 binding, primary screen, biochemical, wildtype MEKK3, multiplex bead flow cytometry, Alexa488-MEK5. Mitogen-activated protein kinase kinase kinase 3 (Homo sapiens), Q99759. bead-based flow cytometry, Alexa488-MEK5 binding to MEKK3; actives lie on both sides; 0 = blocked by unlabeled MEK5, 100 = vehicle. binding response (% of control), % at 10 µM. hit rate 1.4% among 290,000. AID 1529, 2009;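 active = binding response more than 3 SD above or below the average of its plate-row segment, actives on both sides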;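 also: Alexa488 bead fluorescence after subtracting the streptavidin-only scavenger bead signal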
NRP1-CendR mod: modulators of CendR peptide binding to NRP-1, primary screen, biochemical, fluorescence polarization, uHTS | Neuropilin-1 (Homo sapiens), O14786 | hit rate 0.85% among 360,000 | inhibition, % at 25 µM | FAM-RPARPAR peptide binding to NRP-1;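 active = inhibition or corrected inhibition above about 18%, plus a signal ratio from 0.5 to 1.5, limit read from the data, passing the limit was not always enough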
Target sequence (O14786 whole entry, looked up): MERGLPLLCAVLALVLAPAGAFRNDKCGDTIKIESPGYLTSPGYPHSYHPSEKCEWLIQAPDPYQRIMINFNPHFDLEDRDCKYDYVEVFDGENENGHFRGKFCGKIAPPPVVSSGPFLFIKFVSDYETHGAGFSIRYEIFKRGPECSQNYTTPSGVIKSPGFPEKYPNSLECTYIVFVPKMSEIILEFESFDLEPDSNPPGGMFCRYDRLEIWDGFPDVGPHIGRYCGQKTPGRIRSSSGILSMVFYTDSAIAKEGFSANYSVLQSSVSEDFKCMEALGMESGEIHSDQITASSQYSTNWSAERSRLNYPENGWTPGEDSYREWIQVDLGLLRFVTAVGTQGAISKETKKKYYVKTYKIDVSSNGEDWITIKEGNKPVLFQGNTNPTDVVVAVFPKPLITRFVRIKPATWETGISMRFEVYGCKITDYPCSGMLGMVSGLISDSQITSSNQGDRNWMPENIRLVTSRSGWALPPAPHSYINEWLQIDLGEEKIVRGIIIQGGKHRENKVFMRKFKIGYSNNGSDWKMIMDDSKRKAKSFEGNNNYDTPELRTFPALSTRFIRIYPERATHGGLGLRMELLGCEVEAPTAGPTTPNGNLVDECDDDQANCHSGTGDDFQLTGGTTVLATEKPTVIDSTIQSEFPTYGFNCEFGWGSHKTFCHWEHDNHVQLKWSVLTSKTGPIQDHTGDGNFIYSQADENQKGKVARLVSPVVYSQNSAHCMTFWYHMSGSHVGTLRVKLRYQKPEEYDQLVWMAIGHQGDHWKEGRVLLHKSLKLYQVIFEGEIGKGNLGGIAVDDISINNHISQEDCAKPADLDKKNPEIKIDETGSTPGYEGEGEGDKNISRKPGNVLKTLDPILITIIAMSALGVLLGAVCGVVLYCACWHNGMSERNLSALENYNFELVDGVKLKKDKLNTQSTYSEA
MEKK2 WT-MEK5: modulators of MEK5 binding to wildtype MEKK2, primary screen, biochemical, multiplex bead flow cytometry, Alexa488-MEK5; Mitogen-activated protein kinase kinase kinase 2 (Homo sapiens), Q9Y2U5; Alexa488-MEK5 binding to MEKK2 WT; actives lie on both sides; AID 1531, 2009; hit rate 1.1% among 290,000; binding response (% of control), % at 10 µM; in the data active = binding response below about 67% or above about 130%
An asterisk follows results filed as active; / = no result given; [ ] = dose if it differs, or a comment.

SMILES	SKN-1 inh	MEKK2 mut-MEK5	MEKK3 PB1 HTS	NRP1-CendR mod	MEKK2 WT-MEK5
CCCCn1c(N)c(N(CCOC)C(=O)COC(=O)/C=C/c2ccc(Br)cc2)c(=O)[nH]c1=O	-4.8	6.0	100.0	22.7*	103.0
COc1ccc(-c2ccc3c(=O)cc(-c4ccsc4)oc3c2)cn1	47.3*	/	/	-208.7	/
COc1ccc(-n2nc(C(=O)NCC(=O)NCc3ccc(F)cc3)c3ccccc3c2=O)cc1	-7.9	-1.0	101.0	2.6	101.0
O=C(Nc1ccc(NC(=O)C2CC2)nc1)c1ccccn1	9.0	4.0	103.0	-6.7	101.0
O=C1C=CC(=O)c2c(O)c(N3CCN(CCOCCO)CC3)c(Br)c(O)c21	47.5*	/	/	65.1*	/
O=C1C=C(c2cc(C(F)(F)F)cc(C(F)(F)F)c2)C[C@@H](c2ccc(Cl)cc2)C1	16.6	/	/	-10.7	/
CCCCCCCCCCCCN1[C@@H](CC(=O)OC)c2cc(F)ccc2S1(=O)=O	-19.0	2.0	103.0	26.3*	109.0
O=C(Nc1ccc2c(c1)OCCO2)C(C1CC1)N1CCN(c2ccc(C(F)(F)F)cn2)CC1 (stereo not drawn)	-0.7	/	/	6.6	/
CCOc1cnn(Cc2ccccc2)c(=O)c1SCc1ccccc1	-0.8	-2.0	93.0	28.3*	101.0
CCc1ccc(NC(=O)COc2cccc(-n3cnnn3)c2)cc1	-4.0	2.0	101.0	-2.8	95.0
COc1ccc(OC)c(C(=O)CC2OC(=O)c3ccccc32)c1 (stereo not drawn)	7.4	5.0	111.0	4.0	110.0
Cc1ccc(F)c(C2C3C=CCC(c4cccc(-c5ccc(N(C)C)cc5)c4)C3C(=O)N2Cc2ccccc2)c1 (stereo not drawn)	43.9*	2.0	100.0	9.8	100.0
Clc1cc(NCc2cccs2)ccc1N1CCOCC1	38.6*	3.0	109.0	11.1	109.0
CCCn1c(NCCO)nc2ccccc21	5.7	3.0	104.0	-0.2	104.0
Nc1ccn([C@@H]2O[C@H](C(=O)NCc3ccc4c(c3)OCO4)[C@@H](O)[C@H]2O)c(=O)n1	-8.6	/	/	26.5*	/
COc1ccc(NC(=O)Cn2nnc(C(=O)Nc3ccccc3C)c2N)cc1	-2.1	-9.0	101.0	18.6*	91.0
O=C(Cn1cnc2cc([N+](=O)[O-])ccc2c1=O)NCCc1ccc(Cl)cc1	2.1	-3.0	94.0	20.2*	92.0
COc1cccc(C2C3=C(CC(C)(C)CC3=O)OC(N)=C2[N+](=O)[O-])c1 (stereo not drawn)	-25.5	2.0	99.0	20.5	105.0
O=C(NCc1ccc(F)cc1)c1cccnc1C(=O)O	11.3	5.0	107.0	26.8*	103.0
C[C@@H](NC(=O)c1nc[nH]c1C(=O)NC1CCN(C(=O)OC(C)(C)C)CC1)c1ccccc1	-0.5	/	/	22.4*	/
CC(C)(C)OC(=O)N1O[C@H]2CC1[C@@H]1[C@@H]2N=NN1CCc1ccncc1	-3.2	/	/	22.9*	/
O=C(Oc1cncc(Cl)c1)c1ccco1	39.2*	5.0	120.0	-1.3	109.0
N#CC(c1ccc(F)cc1)c1ccc(C(=O)c2ccc(F)cc2)cc1 (stereo not drawn)	-34.3	2.0	102.0	3.4	100.0
Cc1c(C(=O)OCC(=O)NCCc2ccc(S(N)(=O)=O)cc2)oc2ccccc12	-7.2	/	/	6.3	/
N#CC1(c2ccccc2)CCCN1C(=O)c1ccc(Br)cc1 (stereo not drawn)	-3.3	1.0	99.0	-8.1	97.0
SMILES	SKN-1 inh	MEKK2 mut-MEK5	MEKK3 PB1 HTS	NRP1-CendR mod	MEKK2 WT-MEK5
CC1(Cc2ccc(C(F)(F)F)o2)C(=O)Nc2cc(-c3ccc(F)cc3F)ccc21 (stereo not drawn)	21.3	/	/	5.0	/
Nc1ccn(CC(=O)NCCNc2ccc([N+](=O)[O-])cn2)c(=O)n1	-11.0	/	/	27.7*	/
O=C(CSc1nc2ccccc2s1)N/N=C/c1ccco1	-5.2	-1.0	100.0	6.9	101.0
COc1ccc(S(=O)(=O)N2CCCCC2)cc1NC(=O)c1cncc(Br)c1	-7.0	/	/	11.3	/
COc1ccc2[nH]c(=O)c(CN(C(=O)c3cccnc3)c3ccc(C)cc3C)cc2c1	-0.2	4.0	102.0	-2.4	-3.0*
CC(=O)Cc1nsc(NC(=O)c2cn(-c3ccccc3)nc2-c2ccc(Br)cc2)n1	-1.0	-10.0	95.0	32.4*	96.0
COc1ccccc1C(=O)NCCC(=O)NCc1ccncc1	-0.9	/	/	3.3	/
Cc1ccc(N(CC(=O)NCC2CCCO2)S(=O)(=O)c2ccc(Cl)cc2)cc1C (stereo not drawn)	35.1*	8.0	101.0	-2.3	103.0
CC(=O)N1N=C(c2cccc(NS(C)(=O)=O)c2)CC1c1ccc2c(c1)OCO2 (stereo not drawn)	5.6	3.0	99.0	2.6	106.0
CC(=O)[C@H]1[C@H]([C@H](O)[C@H](O)CO)O[C@](O)(C(=O)O)C[C@@H]1O	-15.2	/	/	8.8	/
CC(=O)N1c2ccccc2N=C(c2ccc3c(c2)OCO3)C1C(=O)NCc1ccccc1 (stereo not drawn)	7.6	/	/	0.8	/
Cn1nc(C(C)(C)C)cc1C(=O)N1CCCC(C)(C(=O)NS(=O)(=O)C2CC2)C1 (stereo not drawn)	4.3	/	/	-1.3	/
OCCCNCc1ccc(N(c2ccccc2)c2ccccc2)cc1	8.5	33.0*	105.0	6.4	141.0*
Cc1ccc(S(=O)(=O)N2CCC(=O)N(C(COCc3cccc(C)c3)C(C)C)CC2)cc1 (stereo not drawn)	4.6	-4.0	105.0	24.4*	97.0
O=[N+]([O-])c1cc(-c2csc(NCCc3nc4cc(C(F)(F)F)ccc4n3CCCO)n2)ccc1Cl	-11.5	3.0	104.0	28.4*	105.0
O=C(CC[C@H]1O[C@@H](n2ccc(=O)[nH]c2=O)[C@H](O)[C@@H]1O)N[C@H](Cc1ccccc1)C(=O)NCc1cccs1	-2.4	/	/	-3.2	/
CC1CCCCC1NC(=O)CSc1ncnc2sccc12 (stereo not drawn)	16.9	/	/	22.2*	/
Cc1ccccc1NC(=O)CCN1C(=O)c2ccccc2C1=O	3.5	2.0	103.0	-0.8	103.0
c1ccc(-c2nnc3oc(-c4cccs4)nn23)cc1	12.7	/	/	-6.6	/
O=C(CN1C(=O)c2cccnc2Oc2ccc(Cl)cc21)Nc1ccccc1F	-5.9	10.0	101.0	-32.5	10.0*
CCc1noc(C)c1C(=O)Nc1cccc2ncccc12	-0.7	1.0	101.0	9.7	102.0
CC(Oc1cccc(Cl)c1)C(=O)Nc1cc(Cl)ccc1N1CCOCC1 (stereo not drawn)	10.6	/	/	2.2	/
O=c1c2ccccc2nnn1Cc1ccc(Br)cc1	36.1*	-1.0	100.0	-3.6	95.0
